Results on 39 compounds are retold here after the supplement of paper PMC12494721.

Structures can show the parent of a compound that is named as a salt.

The test system of one test is Clostridium sporogenes DSM 1664. As to the kind of experiment: growth (OD595) fold change vs plate DMSO controls (fold change (ratio)); higher = more growth. Conditions: incubation time: 27 h, anaerobic, 37 °C. A digest of the protocol: (§1)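 The 96-well mGAM cultures had been kept anaerobic for 27 h at 37 °C before being shaken and read at 595 nm. Blank subtraction, compound background correction with 20 µM compound solutions in water, and a calibration factor of 5 turned the readings into OD. Growth is given as the fold change versus the median of plate DMSO controls. Fold changes above 1.5 were set to NA, and the values are means of 2 biological replicates.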
On to `N[C@@H](CSCCCO)C(=O)O` [Fudosteine] (20 µM), for which the growth amounted to 0.96.

For the compound `CC1=C(C)C(=O)C(C(CCCCCC(=O)O)c2ccccc2)=C(C)C1=O` (configuration not stated) [Seratrodast] (20 µM), the growth worked out at 0.927.

Regarding `C[C@]12C=CC(=O)C=C1CC[C@@H]1[C@@H]2C(=O)C[C@@]2(C)[C@H]1CC[C@]2(O)C(=O)CO` [Prednisone] (20 µM), the growth came out at 1.04.

The next test has as its system Escherichia coli IAI1. The test is described as above. Conditions: incubation time: 27 h, anaerobic, 37 °C. A digest of the protocol:
as §1
On to `CN[C@H](CC(C)C)C(=O)N[C@H]1C(=O)N[C@@H](CC(N)=O)C(=O)N[C@H]2C(=O)N[C@H]3C(=O)N[C@H](C(=O)N[C@H](C(=O)O)c4cc(O)cc(O)c4-c4cc3ccc4O)[C@H](O)c3ccc(c(Cl)c3)Oc3cc2cc(c3O[C@@H]2O[C@H](CO)[C@@H](O)[C@H](O)[C@H]2O[C@H]2C[C@](C)(N)[C@H](O)[C@H](C)O2)Oc2ccc(cc2Cl)[C@H]1O` [Vancomycin hydrochloride] (20 µM), for which the growth amounted to 1.06.

For the compound `OC[C@H]1OC(O)[C@H](O)[C@H](O)[C@@H]1O` (stereo partly drawn) [D-allose] (50 µM), the growth came out at 0.999.

As to `COC1=CC(=O)C[C@@H](C)[C@]12Oc1c(Cl)c(OC)cc(OC)c1C2=O` [Griseofulvin] (20 µM), the growth turned out to be 1.02.

As for `CN1CCN(CCCN2c3ccccc3Sc3ccc(C(F)(F)F)cc32)CC1` [Trifluoperazine dihydrochloride] (20 µM), the growth stood at 1.08.

Consider `CCCN(CCC)S(=O)(=O)c1ccc(C(=O)O)cc1` [Probenecid] (20 µM), for which the growth stood at 1.02.

As to `C#C[C@]1(O)CC[C@H]2[C@@H]3CCC4=CC(=O)CC[C@@H]4[C@H]3CC[C@@]21C` [Norethindrone] (20 µM), the growth turned out to be 0.973.

On to `NC(=O)c1ncn([C@@H]2O[C@H](CO)[C@@H](O)[C@H]2O)n1` [Ribavirin] (20 µM), for which the growth was determined as 0.988.

`Cc1c(O)cccc1C(=O)N[C@@H](CSc1ccccc1)[C@H](O)CN1C[C@H]2CCCC[C@H]2C[C@H]1C(=O)NC(C)(C)C` [Nelfinavir mesylate] (20 µM): the growth worked out at 1.09.

For `CC1(C)S[C@@H]2[C@H](NC(=O)Cc3ccccc3)C(=O)N2[C@H]1C(=O)O` [Benzylpenicillin sodium] (20 µM), the growth turned out to be 1.19.

On to `COC(=O)Nc1nc2cc([S+]([O-])c3ccccc3)ccc2[nH]1` (configuration not stated) [Oxfendazole] (20 µM), for which the growth came to 1.04.

As for `CCCc1nc(C)c2c(=O)nc(-c3cc(S(=O)(=O)N4CCN(CC)CC4)ccc3OCC)[nH]n12` [Vardenafil] (20 µM), the growth was determined as 0.975.

Take `NS(=O)(=O)c1cc(C(=O)O)cc(N2CCCC2)c1Oc1ccccc1` [Piretanide] (20 µM): the growth was found to be 0.987.

As to `C[C@H]1C[C@@H]2[C@H]([C@@H](O)C[C@@]3(C)[C@H]2CC[C@]3(O)C(=O)CO)[C@@]2(C)C=CC(=O)C=C12` [Methylprednisolone, 6-alpha] (20 µM), the growth is 0.956.

`Oc1ccc2ccccc2c1N=Nc1ccccc1` [Sudan I (1-phenylazo-2-hydroxynaphthalene)] (20 µM): the growth was determined as 1.06.

Regarding `CC(=O)OCC(=O)[C@@]1(O)CC[C@H]2[C@@H]3CCC4=CC(=O)CC[C@]4(C)[C@H]3[C@@H](O)C[C@@]21C` [Cortisol acetate] (20 µM), the growth came out at 1.03.

For `CCN(CC)CCNc1ccc(CO)c2sc3ccccc3c(=O)c12` [Hycanthone] (20 µM), the growth stood at 1.03.

`CC(=O)NC[C@H]1CN(c2ccc(N3CCOCC3)c(F)c2)C(=O)O1` [Linezolid] (20 µM): the growth is 0.788.

`NNC(=O)c1ccncc1` [Isoniazid] (20 µM): the growth worked out at 1.01.

With `O=C(NCCO[N+](=O)[O-])c1cccnc1` [Nicorandil] (20 µM), the growth stood at 0.985.

Turning to `CC(=O)[C@H]1CC[C@H]2[C@@H]3CC=C4C[C@@H](O)CC[C@]4(C)[C@H]3CC[C@]12C` [Pregnenolone] (20 µM), the growth amounted to 1.07.

Take `OC[C@@H](O)[C@@H](O)[C@H](O)[C@H](O)CO` [Mannitol] (50 µM): the growth is 0.924.

With `CC[C@@]1(O)C(=O)OCc2c1cc1n(c2=O)Cc2cc3c(CN(C)C)c(O)ccc3nc2-1` [Topotecan] (20 µM), the growth is 1.03.

As to `CCCCc1ncc(/C=C(\Cc2cccs2)C(=O)O)n1Cc1ccc(C(=O)O)cc1` [Eprosartan mesylate] (20 µM), the growth was 1.06.

For the compound `CCN(CC)CC(=O)Nc1c(C)cccc1C` [Lidocaine hydrochloride] (20 µM), the growth is 0.973.

For `CC(C)c1nc(CN(C)C(=O)N[C@H](C(=O)N[C@@H](Cc2ccccc2)C[C@H](O)[C@H](Cc2ccccc2)NC(=O)OCc2cncs2)C(C)C)cs1` [Ritonavir] (20 µM), the growth worked out at 0.962.

Turning to `O=C(OCCOCCO)c1ccccc1Nc1cccc(C(F)(F)F)c1` [Etofenamate] (20 µM), the growth came to 1.09.

Regarding `CCCCOc1ccc(CC(=O)NO)cc1` [Bufexamac] (20 µM), the growth came to 0.929.

Take `Cc1scc2c1N(C(=O)CN1CCN(C)CC1)c1ccccc1NC2=O` [Telenzepine dihydrochloride] (20 µM): the growth stood at 1.07.

Regarding `OC[C@H]1O[C@H](O[C@H]2O[C@H](CO)[C@@H](O)[C@H](O)[C@H]2O)[C@H](O)[C@@H](O)[C@@H]1O` [Trehalose] (50 µM), the growth was determined as 1.07.

For `NCCCC(O)(P(=O)(O)O)P(=O)(O)O` [Alendronate sodium] (20 µM), the growth came out at 1.04.

For the compound `CC(=O)Nc1ccc(CC(=O)O)cc1` [Actarit] (20 µM), the growth worked out at 0.972.

Take `CCCCc1cc2ccccc2c(OCCN(C)C)n1` [Dimethisoquin hydrochloride] (20 µM): the growth worked out at 1.01.

As to `CC[C@H]1OC(=O)C[C@@H](O)[C@H](C)[C@@H](O[C@@H]2O[C@H](C)[C@@H](O[C@H]3C[C@@](C)(O)[C@@H](O)[C@H](C)O3)[C@H](N(C)C)[C@H]2O)[C@@H](CC=O)C[C@@H](C)C(=O)/C=C/C(C)=C/[C@@H]1CO[C@@H]1O[C@H](C)[C@@H](O)[C@@H](OC)[C@H]1OC` [Tylosin] (20 µM), the growth is 0.953.

`CN(C)CCC=C1c2ccccc2C=Cc2ccccc21` [Cyclobenzaprine hydrochloride] (20 µM): the growth stood at 1.01.

For the compound `CC(=C(CCO)SSCC1CCCO1)N(C=O)Cc1cnc(C)nc1N` (stereo in doubt) [Fursultiamine hydrochloride] (20 µM), the growth came out at 1.03.

Turning to `CCOC(=O)O[C@]1(C(=O)OCCl)CC[C@H]2[C@@H]3CCC4=CC(=O)C=C[C@]4(C)[C@H]3[C@@H](O)C[C@@]21C` [Loteprednol etabonate] (20 µM), the growth came out at 1.26.

Take `N[C@@H](CSCCCO)C(=O)O` [Fudosteine] (20 µM): the growth stood at 1.05.

With `CC1=C(C)C(=O)C(C(CCCCCC(=O)O)c2ccccc2)=C(C)C1=O` (configuration not stated) [Seratrodast] (20 µM), the growth is 0.998.

For the compound `C[C@]12C=CC(=O)C=C1CC[C@@H]1[C@@H]2C(=O)C[C@@]2(C)[C@H]1CC[C@]2(O)C(=O)CO` [Prednisone] (20 µM), the growth came to 1.05.
